Screening data: PubChem, National Center for Advancing Translational Sciences (NCATS)
A selection: hits, their analogues and other compounds. The true share with any hit is near 21%.
ELG1 repair inh: qHTS screen for small molecules that inhibit ELG1-dependent DNA repair in human embryonic kidney (HEK293T) cells expressing luciferase-tagged ELG1; HEK293T ELG1-luciferase reporter, luminescence, 16 h; DNA damage induced by 5-fluorouridine; Potency, µM (titrated, usually from 46.1 µM), for inactives: at the highest dose activity change, negative = inhibition, hits mostly inhibitors; actives 2.3% (n = 330,000); AID 504467, 2011; further: potency means the concentration at half of the fitted maximal effect; nearly all actives have a fitted effect of over 55% in size
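HEK293T cells expressing luciferase-tagged ELG1 (2,000/well) received 5-Fluorouridine plus compound or DMSO for 16 hr at 37 °C. Luciferase was read by ONE-Glo luminescence after 30 min at room temperature.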
VP16 counter: VP16 counterscreen qHTS for inhibitors of ROR gamma transcriptional activity; AID 2546, 2010; actives 3.5% (n = 310,000); Potency, µM (doses to about 53.6 µM), without a hit: top-dose activity, negative = inhibition, usual class: inhibitors; Drosophila S2 Gal4-VP16 UAS-luciferase, luminescence, 20 h;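 further: Gal4-VP16 expression switched on by copper sulfate through the metallothionein promoter; potency means the concentration at half of the fitted maximal effect; nearly all actives have a fitted effect of over 50% in size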
IL1B secr inh: qHTS for Inhibitors of Inflammasome Signaling: IL-1-beta AlphaLISA Primary Screen | THP-1 LPS/ATP IL-1B secretion, AlphaLISA, 16 h; hits give low values | AID 743279, 2014 | activity change, % at 57.5 µM | actives 4.7% (n = 360,000); in the data active means activity change below about -50%; inconclusive means mostly about -30% to -49%
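THP-1 cells pretreated 1 hr with compounds (up to 57.5 uM final), then stimulated with LPS (250 ng/mL final) plus ATP (1.25 mM final); secreted IL-1B measured by AlphaLISA after 16 hr, decreased signal indicating inhibition.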
RORg inh: qHTS for inhibitors of ROR gamma transcriptional activity; Potency, µM (highest dose often 53.6 µM), for inactives: at the top dose activity change, negative = inhibition, most hits filed as inhibitors; Nuclear receptor ROR-gamma (Mus musculus), P51450; Drosophila S2 Gal4-RORgamma UAS-luciferase reporter, 20 h; actives 5.4% (n = 310,000); further: potency means the concentration at half of the fitted maximal effect; nearly all actives have a fitted effect of over 60% in size
Target sequence (P51450 whole entry, looked up, the tested form may be a part): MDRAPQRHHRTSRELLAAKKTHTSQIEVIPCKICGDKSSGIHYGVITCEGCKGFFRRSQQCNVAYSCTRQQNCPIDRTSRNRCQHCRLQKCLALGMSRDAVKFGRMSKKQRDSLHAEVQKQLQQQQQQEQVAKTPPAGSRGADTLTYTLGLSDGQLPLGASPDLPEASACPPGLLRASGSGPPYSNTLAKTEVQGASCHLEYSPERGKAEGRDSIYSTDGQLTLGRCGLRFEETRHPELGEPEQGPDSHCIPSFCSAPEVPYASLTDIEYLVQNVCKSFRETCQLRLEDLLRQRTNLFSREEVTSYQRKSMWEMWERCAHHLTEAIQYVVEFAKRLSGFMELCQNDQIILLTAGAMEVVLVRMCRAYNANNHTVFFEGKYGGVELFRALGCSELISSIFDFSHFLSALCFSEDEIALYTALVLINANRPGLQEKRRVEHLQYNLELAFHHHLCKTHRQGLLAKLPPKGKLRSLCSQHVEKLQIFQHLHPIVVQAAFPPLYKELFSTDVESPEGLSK
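Drosophila S2 cells stably expressing Gal4-DBD/mouse RORγ fusion under metallothionein promoter plus UAS-luciferase; compound 1 h, then 700 uM CuSO4 induction for 20 h at ambient temperature; inhibition read as reduced luminescence.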
TDP1 cell noCPT: qHTS for Inhibitors of human tyrosyl-DNA phosphodiesterase 1 (TDP1): qHTS in cells in absence of CPT; DT40 Tdp1-/- hTDP1 cells, no CPT, ATP luminescence, 48 h; Potency, µM (doses to about 46.2 µM), inactives show at the highest dose activity change, negative = growth inhibition, actives largely listed as inhibitors; actives 15% (n = 420,000); AID 686978, 2013; further: potency means the concentration at half of the fitted maximal effect; nearly all actives have a fitted effect of over 55% in size
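Stably hTDP1-transfected Tdp1-null chicken DT40 cells were treated with library compounds minus camptothecin and grown for at least 48 hr at 37 °C, after which cellular ATP was quantified by luminescence.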
DT40 TDP1 CPT: qHTS for Inhibitors of human tyrosyl-DNA phosphodiesterase 1 (TDP1): qHTS in cells in presence of CPT. chicken DT40 Tdp1-/-;hTDP1 cells + 20 nM CPT, ATP luminescence, 48 h. Potency, µM (series often up to 46.2 µM), for inactives: at the top dose activity change, negative = growth inhibition, hits mostly inhibitors. actives 12% (n = 420,000). AID 686979, 2013; further: potency means the concentration at half of the fitted maximal effect; nearly all actives have a fitted effect of over 55% in size
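Chicken DT40 Tdp1-/- cells complemented with human TDP1, 400 cells/well, exposed to compounds plus 20 nM camptothecin for at least 48 h at 37 C; viability read as ATP content by CellTiter-Glo luminescence.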
* hit, by the source's call; i = inactive; ? = inconclusive; . = not tested or not shown; ! = not active in a repeat; [ ] = remark or other dose. Unless noted, the call rests on the fitted dose curve; in most records, active means well fitted curve in the direction sought with a large enough effect; inconclusive means small, poorly fitted or top-dose-only effect, or another doubt; inactive means no such curve, though single readings can be large; an effect the other way counts as inactive or inconclusive. On the % scale 0 is the no-effect control and ±100 the full control effect.

SMILES	ELG1 repair inh	VP16 counter	IL1B secr inh	RORg inh	TDP1 cell noCPT	DT40 TDP1 CPT
CC(C)[C@H](NS(=O)(=O)c1ccccc1)C(=O)OCn1nnc2ccccc2c1=O	?	1.5%	2.3	22.4%	-29.9%	-20.0%
COc1ccc(NC(=O)c2ccco2)cc1NC(=O)COc1cc(C)ccc1C(C)C	.	.	.	.	7.31µM*	8.2µM*
O=C(NCc1nnc(SCC(=O)N2CCCC2)o1)c1ccc(F)cc1	5.5%	-1.1%	i	3.4%	18.1%	8.3%
CCOC(=O)C1=C(CN2CCN(c3ccccc3)CC2)NC(=O)NC1c1ccc(C)cc1 (stereo not given)	.	.	.	.	?	25.9µM*
CN1CCCc2cc(/C=C/c3ccnc4ccccc34)ccc21	.	.	.	.	14.1µM*	11.2µM*
CCOC(=O)c1ccc(NC(=S)Nc2ccccn2)cc1	?	-5.5%[0.365 µM]	-0.9	3.16µM*	14.6µM*	?
N#CC(C#N)=C1C=CC=CN1/C(=C\c1ccccc1)C(=O)c1cccs1	-14.4%	?	-18.0	14.3%	3.66µM*	1.03µM*
Cc1cc(Nc2ccccc2)c2c([N+](=O)[O-])cc(C)c(C)c2n1	-6.2%	-11.0%	-4.4	-1.4%	23.1µM*	9.2µM*
Cc1cc(NC(=O)CSc2nnc(-c3cccc(Cl)c3)o2)no1	0.1%	-4.5%	0.0	?	16.4µM*	?
O=C(NC1CCCCC1)N1CCC(c2nc(-c3ccc(S(=O)(=O)N4CCCC4)cc3)no2)CC1	?	?	19.8	-2.1%	9.2µM*	10.3µM*
Cc1ccc(S(=O)(=O)N2CCCCC2CCNC(=O)C(=O)NCCc2ccco2)cc1 (stereo not given)	-0.8%	.	7.4	.	4.11µM*	2.91µM*
O=C1C2CCCCN2C(=O)N1CCCCN1CCN(c2cccc(C(F)(F)F)c2)CC1 (stereo not given)	.	.	?	.	?	10.3µM*
Cc1ccc(S(=O)(=O)NC(=O)C2(C)CCN2C(=O)c2ccccc2)nc1 (stereo not given)	.	.	-6.0	.	4.2%	14.1%
FC(F)(F)C(F)(F)C(F)(F)C(F)(F)C(F)(F)C(F)(F)F	.	2.2%	.	-0.8%	7.0%	2.3%
O=C(Nc1cc(S(=O)(=O)N2CCCCC2)ccc1Cl)C1=NN(c2ccccc2)C(=O)CC1	?	-6.1%	82.5	-26.7%	8.2µM*	?
CCN(CC)c1ccc(C(=S)N2CCN(c3ccccc3)CC2)cc1	15.6%	?	-23.6	12.6µM*	?	?
O=C(Nc1ccc(F)cc1)c1cccc2ccccc12	15.9%	23.3%	14.9	14.5%	?	-27.2%
COCCN(C(=O)CSc1nnc(-c2ccccc2OC)o1)c1c(N)n(CC(C)C)c(=O)[nH]c1=O	16.7%	.	3.3	.	4.1%	-4.6%
CC(=O)Nc1ccccc1-c1nc2ccccc2n(CC(=O)c2ccc(C)c(C)c2)c1=O	.	.	.	.	?	20.6µM*
O=C(O)C12C3CCC(O3)C1(C(=O)O)C1CCC2O1 (stereo not given)	.	.	16.8	.	-3.2%	-5.3%
Cc1coc2c(C)c3oc(=O)c(CCC(=O)NCCc4ccccc4F)c(C)c3cc12	.	.	.	.	16.4µM*	?
CCCNC(=O)C1(C)CCN(C(=O)c2cccc(C#N)c2)C1 (stereo not given)	.	.	181.7	.	1.0%	-2.0%
O=C(C1=C[C@@H](C2CC2)C[C@@H](OCc2ccc(CO)cc2)O1)N1CCN(Cc2ccccc2)CC1	?	2.5%	?	32.6%	?	?
COc1ccc(NS(=O)(=O)c2ccc3c(c2)CCC(=O)N3)cc1O	11.2%	.	0.7	.	3.6%	?
Cc1cc2c(cc(C(=O)OC(C)C(=O)NCc3ccc(F)cc3)n2C)o1 (stereo not given)	.	.	5.1	.	-19.1%	-5.8%
SMILES	ELG1 repair inh	VP16 counter	IL1B secr inh	RORg inh	TDP1 cell noCPT	DT40 TDP1 CPT
CCOc1ccc2nc(NC(=O)C3=NN(c4ccccc4)C(=O)CC3)sc2c1	-5.5%	18.5%	19.9	2.82µM*	25.9µM*	?
Nc1ccccc1S(=O)(=O)NC1=NCCCCC1	0.2%	2.2%	0.0	-1.6%	-6.2%	0.0%
Cc1ccccc1Nc1nc(-c2sc(NC(=O)c3ccc([N+](=O)[O-])cc3)nc2C)cs1	?	-14.8%	.	-17.2%	.	.
O=C(Nc1ccc(-c2cn3ccccc3n2)cc1)c1ccc(Cl)cc1	0.0%	1.5%	21.0	-43.2%	9.2µM*	23.1µM*
O=C(NC(=S)Nc1ccc2[nH]ncc2c1)c1ccccc1	?	-25.2%	?	2.9%	-19.2%	?
C[C@H]1CN=C(Nc2ccccc2)N1CCC1CCCC1	-17.3%	5.5%	-0.1	-25.0%	23.1µM*	?
COc1ccc(CC(=O)OCC(=O)Nc2ncc(Cl)c(C)c2Cl)cc1	8.0%	.	2.5	.	-1.4%	-7.0%
c1ccc(Cn2c(-c3ccccc3)nc3nc4ccccc4nc32)cc1	20.6µM*	2.8%	-1.7	-11.7%	23.1µM*	20.6µM*
O[C@@H]1CN(Cc2cccs2)[C@@H](c2ccc(Cl)cc2)C[C@H]1n1cc(-c2ccc(F)cc2)nn1	.	.	-2.0	.	23.1µM*	?
Cc1cc(C(=O)C(=O)O)c(C)n1-c1ccc(Cl)cc1	12.5%	-16.8%	2.3	34.4%	-14.8%	24.1%
O=C(O)CCn1cnc2onc(-c3ccccc3Cl)c2c1=O	.	.	.	.	-9.6%	14.6%
O=C(c1cccs1)N1C[C@@H](n2cc(-c3ccc(F)cc3)nn2)[C@H](O)C[C@@H]1c1ccc(Cl)cc1	.	.	-16.1	.	23.1µM*	13µM*
CC(C)NC[C@H](O)c1ccc(O)c(O)c1	22.8%	-14.1%	-21.2	?	8.41µM*!	4.73µM*!
COc1ccccc1NC(=O)c1cc2cc(Br)ccc2oc1=N	25.1%	-0.3%	-14.5	-44.9%	?	?
C[C@@H]1CN([C@@H](C)CO)C(=O)c2cccc(NC(=O)C3CCCCC3)c2O[C@@H]1CN(C)C(=O)NC1CCCCC1	?	.	-23.0	.	?	?
CCn1c(CN2CCC(C)CC2)nc2cc(S(=O)(=O)N3CCCCC3)ccc21	.	.	-9.6	.	13µM*	?
CC1(C)CC(=O)C(C=NCCN2CCN(C(=O)CCl)CC2)=C(O)C1	8.6%	26.5%	0.0	1.3%	10.3µM*	?
COc1cccc(CNC(=O)Cn2nc(-c3ccc(C)cc3)ccc2=O)c1	.	.	.	.	-13.9%	-27.9%
Cc1ccc(Cn2ccnc2SCC(=O)Nc2nnc(C)s2)cc1	.	.	.	.	-0.9%	-4.3%
